# Source: PubChem BioAssay (National Center for Advancing Translational Sciences (NCATS))
# Sampled rows, rich in hits. Any-hit rate of the full collection: about 5%.
# Vaccinia Venus = vaccinia inhibition (Venus reporter). Vaccinia virus Venus reporter expression, fluorescence. Potency, µM (top dose mostly 36.5 µM), for inactives: top-dose activity change, negative = inhibition, actives largely listed as inhibitors. actives 0.46% (n = 330,000); calls by dose curve; tested in A549 cells; note: potency is the fitted concentration of half-maximal effect; nearly all actives have a fitted effect of over 30% in size
# LmPK inhibitor = LmPK (Leishmania mexicana) enzyme inhibition | Q27686 | purified LmPK, Kinase-Glo ATP luminescence, 1 h | Potency, µM (titrated, usually from 57.5 µM), inactives show at the highest dose activity change, negative = inhibition, usual class: inhibitors | actives 0.37% (n = 290,000); note: potency is the fitted concentration of half-maximal effect
# Target sequence (Q27686 whole entry, looked up): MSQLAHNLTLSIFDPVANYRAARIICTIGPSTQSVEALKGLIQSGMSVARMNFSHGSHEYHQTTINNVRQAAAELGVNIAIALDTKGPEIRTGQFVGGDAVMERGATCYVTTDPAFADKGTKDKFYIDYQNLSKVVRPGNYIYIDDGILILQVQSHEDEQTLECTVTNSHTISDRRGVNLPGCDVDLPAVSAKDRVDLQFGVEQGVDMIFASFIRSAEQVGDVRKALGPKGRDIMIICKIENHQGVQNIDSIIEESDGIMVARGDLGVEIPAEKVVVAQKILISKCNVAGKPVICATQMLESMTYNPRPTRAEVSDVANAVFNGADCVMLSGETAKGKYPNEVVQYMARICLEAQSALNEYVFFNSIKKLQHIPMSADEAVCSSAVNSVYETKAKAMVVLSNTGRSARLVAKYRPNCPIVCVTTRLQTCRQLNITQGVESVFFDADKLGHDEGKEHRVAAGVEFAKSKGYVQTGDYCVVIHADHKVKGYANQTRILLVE
#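 qHTS format; LmPK 0.1 nM; substrates PEP 0.5 mM and ADP 0.1 mM. One-hour room-temperature incubation, then coupled luciferase luminescence; 0.5 nM enzyme wells mark activation.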
# Vaccinia mCherry = inhibitors of vaccinia virus infection (mCherry reporter signal) | Potency, µM (titrated, usually from 36.5 µM), without a hit: at the top dose activity change, negative = inhibition, actives largely listed as inhibitors | AID 720579 | Vaccinia virus mCherry reporter infection, fluorescence | actives 0.63% (n = 310,000); calls by dose curve; tested in A549 cells; note: potency is the fitted concentration of half-maximal effect; nearly all actives have a fitted effect of over 35% in size
# Tb PYK inh = blocks Trypanosoma brucei pyruvate kinase | actives 0.12% (n = 410,000) | Potency, µM (highest dose often 76.8 µM), for inactives: at the highest dose activity, negative = inhibition, hits mostly inhibitors | TbPYK enzyme, Kinase-Glo Plus ATP luminescence, 45 min | Q57TT1; note: potency is the fitted concentration of half-maximal effect; nearly all actives have a fitted effect of over 50% in size
#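 Assay buffer: 50 mM TEA pH 7.2, 100 mM KCl, 10 mM MgCl2, 0.05% BSA, 0.01% Tween-20. Pyruvate kinase from T. brucei plus substrate met compound, then ADP (130 uM final). Luminescence was read post 45 min RT.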
# HCMV antiviral = inhibitors of human cytomegalovirus; actives 4.5% (n = 410,000); activity change, negative = inhibition, % at 57.5 µM; HFF cells, HCMV-luciferase reporter, 72 h; active compounds read low; AID 1259415; in the data active = activity change below about -60%; inconclusive = no clear call, values can overlap the other calls; inactive = above about -39%
#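 Luciferase read-out from HCMV-luciferase-infected HFFs (MOI 1 PFU/cell) 72 h post infection at 37C; compounds added after 16 h cell attachment; activity normalized between buffer-only basal and Salinomycin (10uM) inhibitor controls.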
# Numbers without * were called inactive; i = inactive; ? = inconclusive; . = no result given; [ ] = dose if it differs, or a comment. Unless noted, calls come from the whole dose curve; as a rule, active = well fitted curve in the direction sought with a large enough effect; inconclusive = small, poorly fitted or top-dose-only effect, or another doubt; inactive = no such curve, though single readings can be large; an effect the other way counts as inactive or inconclusive. % is set by controls: 0 for no effect and ±100 for the full control effect.
SMILES,Vaccinia Venus,LmPK inhibitor,Vaccinia mCherry,Tb PYK inh,HCMV antiviral
COc1cccc(-c2nc3c(c(C)nn3-c3ccccc3)c3cc(OC)c(OC)cc23)c1,-9%,.,-12%,-2%,2
N#C/C(=C(\O)Cc1ccccc1)c1nc2ccccc2[nH]1,?,0%,.,-6%,2
CCSC1=N/C(=C\c2ccccc2)C(=O)N1c1ccc(OC)cc1,-12%,5%,-16%,1%,?
Cn1c(SCC(=O)NCC2CCCO2)nnc1-c1ccc(S(=O)(=O)N2CCCC2)cc1 (stereo not given),-6%,0%,-12%,-4%,28
CCN(C(=O)Cn1cc(S(=O)(=O)Cc2ccccc2Cl)c2ccccc21)c1ccccc1,-3%,.,-14%,0%[15.4 µM],0
Cc1ccc(C)c(C(=O)CSc2n[nH]c(-c3ccncc3)n2)c1,.,2%,.,-5%,-33
CCc1ccc(NC(=O)C2CC(=O)Nc3ncnn32)cc1 (stereo not given),-13%,0%,i,-7%,-21
C=C1C(=O)O[C@@H]2C[C@@H](C)[C@@H]3C=CC(=O)[C@@]3(C)[C@@H](OC(C)=O)[C@H]12,7.9µM*,3%,11µM*,-6%,-99*
Cc1[nH]c2ccccc2c1C(=O)COC(=O)c1cccc(S(=O)(=O)N2CCCCC2)c1,-23%,2%,?,-10%,-78*
CC(C)(C)OC(=O)NCCCC[C@H](NC(=O)c1nc[nH]c1C(=O)NCC(=O)OCc1ccccc1)C(=O)OC(C)(C)C,?,-3%,-19%,-2%,-89*
CCCCn1c(N)c(N(Cc2ccccc2OC)C(=O)COc2ccc(C)cc2)c(=O)[nH]c1=O,-2%,.,-11%,1%,-13
CCc1ccc(/C=C(\C)C(=O)c2c(C)cc(C)[nH]c2=O)cc1,?,-1%[11.5 µM],?,-4%,-20
Cc1ccc(C(=O)OCc2c(C)noc2C)cc1NC(=O)c1ccco1,-8%,9%,-10%,4%,9
COc1ccc(CCC(=O)NCc2ccc3c(c2)CCN3C(=O)c2cccc(C)c2)cc1,?,.,-20%,-3%,-72*
CCC(=O)N1CCC1(C)C(=O)Nc1ccc(OC(F)F)cc1 (stereo not given),8%,.,42%,-1%,-63*
C/C(=N\Nc1ccc(F)cc1F)c1ccc(Br)s1,-17%,2%,-28%,-1%,-70*
Cc1nc2ccccc2n1CC(=O)OCC(=O)N1CCC(C)CC1,-15%,.,i,7%,11
COc1ccccc1NC(=O)Cc1nc(CCl)cs1,-18%,-2%,-8%,-15%,-2
CC(C)(C)n1nc2c(c1NC(=O)c1ccc([N+](=O)[O-])cc1)CS(=O)(=O)C2,-15%,-10%,i,0%,-2
Cc1ccc(CNCC(=O)Nc2ccc(C)cc2Br)cc1,-10%,-4%,-16%,-3%,-64*
CCCC[n+]1ccn(C2=C([O-])c3ccccc3C(=O)/C2=N\S(=O)(=O)c2ccc(Cl)cc2)c1,.,-4%,.,1%,-73*
O=[N+]([O-])c1cccc(CSc2ncnc3ccccc23)c1,.,-8%,.,-3%,-81*
Cc1cc2nc(/C=C/c3cccnc3)[nH]c2cc1C,.,-6%,.,3%,-92*
COc1ccc(-c2ccc(C(=O)NCC3CC3)c3occc23)c(C)c1,-22%,.,6%,2%,19
COC(=O)C(=NNc1c(C)n(C)n(-c2ccccc2)c1=O)C(=O)OC,-1%,-13%,-17%,-6%,-18
SMILES,Vaccinia Venus,LmPK inhibitor,Vaccinia mCherry,Tb PYK inh,HCMV antiviral
Cc1c(C(=O)O)sc2ncnc(N3CCCCC3C)c12 (stereo not given),-8%,0%,-13%,-3%,-3
COc1ccc(OC)c(NS(=O)(=O)c2ccc3[nH]c(=O)[nH]c3c2)c1,-24%,.,-8%,5%,-102*
O=C(Nc1nc(-c2ccccn2)cs1)c1cc(Cl)ccc1[N+](=O)[O-],?,-2%,?,?,-99*
CN(CC(=O)NC1CC(C)(C)NC(C)(C)C1)S(=O)(=O)c1cc(Cl)ccc1Cl,-2%,0%,i,-7%,-8
CN1C(=O)/C(=C/c2cccn2-c2ccc3ccccc3c2)C(=O)NC1=S,25%,0%,.,?,-105*
N#C/C(=C\c1coc2ccccc2c1=O)C(N)=S,12%,-2%,3%,-20%,23
CN(C)CCNc1nc(-c2ccccc2)c2c(c1C#N)CC(C)(C)OC2,-15%,3%,.,3%,-5
O=C(Nc1ccnn1C1CCN(C(=O)c2c(F)cccc2F)CC1)C1CC1,-5%,-3%,i,-1%,15
COc1ccccc1-c1cn(S(=O)(=O)c2ccc(C)cc2)nc1N,-26%,7%,.,-2%,-18
O=C(Nc1ccc2c(c1)OCCO2)c1c(Cl)cccc1Cl,-2%,.,i,2%,-85*
O=[N+]([O-])c1cccc(/C=N/Nc2nccnc2Cl)c1,-18%,14µM*,i,-19%,22
c1ccc(CSc2nnc3c(n2)OC(c2ccco2)Nc2ccccc2-3)cc1 (stereo not given),-9%,-3%,-17%,2%,.
CCOCc1cnc(C)nc1NCC(=O)c1c(C)[nH]c2ccccc12,-15%,-3%,?,4%,-80*
CCOC(=O)[C@]12CCCC=C1N(Cc1cccc3ccccc13)C(=O)[C@H](CC(=O)NCc1ccc(OC)c(OC)c1)C2,?,.,?,2%,-76*
COc1ccc2cc(C(=O)C3CCCN(Cc4cnc(C)s4)C3)ccc2c1 (stereo not given),-27%,-5%,-15%,6%,-78*
COc1ccccc1Cn1c(C)c(C(=O)NCc2ccc(C#N)cc2)sc1=O,5%,.,8%,3%,-17
O=C(O)c1cccc2c1Cc1cc([N+](=O)[O-])ccc1-2,1%,.,?,5%,-97*
COCCCn1c(SCc2cccc(Cl)c2)nc2c(sc3ccccc32)c1=O,-5%,.,-6%,7%,14
Brc1ccc2c(c1)OCCOCCOc1cc(Br)ccc1OCCOCCOCCO2,10µM*,2%,?,-5%,.
CC(C)(CNC(=O)c1ccc([N+](=O)[O-])c(Cl)c1)CNC(=O)c1ccc([N+](=O)[O-])c(Cl)c1,-12%,4%,.,2%,-97*
FC(F)(F)c1cnc(NNC(=S)Nc2ccccc2Cl)c(Cl)c1,?,-8%,?,2%,-100*
CCCn1c(NC(=O)c2ccccc2)nc2ccccc21,?,2%,?,4%,-15
CN(CC(=O)Nc1ccccc1Cl)C(=O)c1cccc(S(=O)(=O)N2CCN(c3ccc(F)cc3)CC2)c1,.,-9%,.,4%,-80*
COc1ccc(Cn2cc(CN3CC(N4CCCC4)CS3(=O)=O)nn2)cc1 (stereo not given),-10%,.,6%,-7%,-13
C/C(=N\NC(=O)COc1ccccc1-c1ccccc1)c1cccnc1,-7%,7%,-1%,-1%,71
COc1cc(C)c(Br)cc1S(=O)(=O)NCc1ccncc1,-29%,-3%,-23%,1%,-76*
CN(C)CCC(=O)N1c2ccccc2Sc2ccc(Cl)cc21,-7%,0%,?,-3%,?
